Results as given in PubChem BioAssay AID485297 (National Center for Advancing Translational Sciences (NCATS), 2010).
About 9,100 (2.8%) of roughly 320,000 compounds were called active. Not shown: some 3% with an inconclusive outcome. The call rests on the fitted dose curve; in most records, active means well fitted activation curve with a large enough effect; inconclusive means small, poorly fitted or top-dose-only effect; inactive means no such curve, though single readings can be large or run the other way. Shown is part of a subset that was picked to be rich in actives. Where a call stands in place of a potency, no number is given.

Experiment: qHTS Assay for Rab9 Promoter Activators; further: nearly all actives have a fitted effect of over 60% in size
Details: Huh7 Rab9 promoter-luciferase reporter, luminescence, 24 h; series mostly up to 9.22 µM
Summary of the method: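 Rab9 promoter-driven luciferase in stably transfected Huh7 cells; 1500 cells/well rested 2 h, exposed to compound in DMSO for 24 h at 37 °C, 5% CO2. Luminescence read 10 min after adding luciferase reagent at ambient temperature.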
Potency means the concentration at half of the fitted maximal effect.

| Compound | Potency |
| --- | --- |
| COc1ccc(C(=O)OCC(=O)c2cc(C)n(CC3CCCO3)c2C)cc1[N+](=O)[O-] (centres undefined) | inactive |
| Cc1ccc(C(=O)Oc2coc(CSc3nnc(NC(=O)c4cccs4)s3)cc2=O)cc1C | inactive |
| Cc1nc2cc(NC(=O)NC3CC3)ccc2n1C | inactive |
| CC(=O)c1sc(N/N=C\c2ccc(C)cc2)nc1C | 2000 nM (active) |
| CCc1nnc(NC(=O)C2CCN(C(=O)c3ccccc3C)CC2)s1 | inactive |
| O=C(Nc1ccncc1)c1c(F)cccc1F | inactive |
| O=C(Nc1ccc2sc3ccccc3c(=O)c2c1)c1ccccc1Cl | 2820 nM (active) |
| O=C(NCc1cccc(Cl)c1)C1=CC=CN2CCS(=O)(=O)N=C12 | inactive |
| CCOC(=O)N1CCN(Cc2nc(N)nc(Nc3ccc(C)cc3)n2)CC1 | inactive |
| O=C(Nc1nnc(CCN2CCCCC2)s1)c1cccc(Cl)c1 | inactive |
| CC(C)Cc1nnc(NC(=O)CCNC(=O)c2ccccc2Cl)s1 | inactive |
| O=C(Nc1ccccc1)c1ccc(NC(=O)c2cccs2)cc1 | inactive |
| CC1CCCC(NC(=O)c2cc(S(=O)(=O)N3CCCCC3)ccc2Cl)C1C (centres undefined) | inactive |
| O=C(CC1SC(N2CCCC2)=NC1=O)Nc1ccc(C(=O)NCCc2ccc(F)cc2)cc1 (centres undefined) | inactive |
| CN(Cc1ccccc1)S(=O)(=O)c1nnc(NC(=O)c2ccccc2F)s1 | inactive |
| CC(=O)c1ccc(S(=O)(=O)NCCC(=O)N2CCN(c3ccccn3)CC2)cc1 | inactive |
| Cc1ccc(/C=C/C(=O)OCC(=O)NCc2ccc(Cl)cc2)o1 | inactive |
| Cc1cccc(/C(N)=N/OC(=O)c2ccccc2Cl)c1 | 891 nM (active) |
| COc1ccccc1OCCOc1ccc(/C=N/n2cnnc2)cc1 | inactive |
| Cc1ccc(F)cc1NC(=O)CSCc1c(C)noc1C | inactive |
| CC(C(=O)Nc1ccc(S(=O)(=O)N2CCCC2)cc1)N(C)Cc1ccc(F)cc1 (centres undefined) | inactive |
| Cc1cc(C)nc(Nc2cc([N+](=O)[O-])ccc2C)n1 | inactive |

| Compound | Potency |
| --- | --- |
| CSc1ccc(Cl)c(C(=O)OCC(=O)N2CCNC2=O)c1 | inactive |
| CCCCN(C(=O)c1ccc(S(=O)(=O)N2CCOCC2)cc1)C1CCS(=O)(=O)C1 (centres undefined) | inactive |
| Cc1ccc(CNC(=O)CC(NC(=O)c2ccccc2)c2ccccc2)cc1 (centres undefined) | inactive |
| Cc1ccc(NC(=O)C(c2ccccc2)N2CCN(C(=O)c3ccco3)CC2)cc1 (centres undefined) | inactive |
| CC(=O)c1sc(NC(=O)c2ccc(C)cc2)nc1C | 1780 nM (active) |
| Cc1nn(-c2ccc([N+](=O)[O-])cc2)c(N)c1-c1ccccc1 | 1260 nM (active) |
| C=CCn1c(C)cc(C2=NNC(=NCC)SC2)c1C | inactive |
| CS(=O)(=O)Nc1ccccc1C(=O)OCC(=O)NC1CC1 | inactive |
| CCN(CC(=O)Nc1ccccc1C(F)(F)F)C(=O)C1CCN(C(=O)Nc2ccccc2)CC1 | inactive |
| Cc1c(CNCCc2ccccc2)c(C(=O)O)c(C)n1-c1ccccc1 | inactive |
| O=C(Nc1ccc(NC(=O)c2ccccc2F)cc1)c1ccccc1F | inactive |
| COc1ccc(NC(=O)CCC(=O)Nc2nnc(C3CCCCC3)s2)cc1 | inactive |
| CCNc1nc(-c2cc3ccccc3o2)cs1 | 1260 nM (active) |
| CCOC(=O)C1CCN(C(=O)c2cccc(S(=O)(=O)N(CC)c3ccccc3)c2)CC1 | inactive |
| Cc1ccc(S(=O)(=O)CC(=O)Nc2nnc(C)s2)cc1 | inactive |
| COc1ccc2cc(C3=CC(=O)C[C@H](c4ccc5c(c4)OCO5)C3)ccc2c1 | inactive |
| COc1ccc(C(=O)Nc2cccc(S(C)(=O)=O)c2)cc1 | inactive |
| O=S(=O)(Nc1cc(Cl)ccc1N1CCOCC1)c1ccccc1Cl | inactive |
| O=C(Nc1ccc(Cl)cn1)c1ccc2c(c1)OCCO2 | 562 nM (active) |
| Cc1cc(C)c(CN2CCN(C(=O)Cn3ccc(NC(=O)OCc4ccccc4)nc3=O)CC2)c(C)c1 | inactive |
| COc1ccc(C(=O)NC2CCN(C(=S)NCCc3ccccc3)CC2)cc1 | inactive |
| CC(=O)C[C@@H](O)CC(=O)[C@H]1OC(=O)CCCCCCc2ccccc21 | inactive |

| Compound | Potency |
| --- | --- |
| O=C(NCc1ccc2c(c1)OCO2)c1ccc(Cl)s1 | inactive |
| O=C(COc1cccc(-n2cnnn2)c1)NCCC1=CCCCC1 | inactive |
| Cc1ccc(OCc2nc3ccccc3n2C)cc1 | 1780 nM (active) |
| O=C(CN1CCN(c2ccccc2F)CC1)c1ccc2c(c1)OCO2 | inactive |
| Cc1ccc(-n2c(SCC(=O)N3CCC(C(=O)O)CC3)nc3ccccc3c2=O)cc1C | 2820 nM (active) |
| COc1ccccc1C(=O)NCCC(=O)NC1=NCCS1 | inactive |
| Cc1ccc(/C=N/NC(=O)c2sccc2OCc2ccc(F)cc2)cc1 | inactive |
| COc1ccc(-c2c(-c3cc(OC)cc(OC)c3)n(C)c3ccc(-c4ccn[nH]4)cc23)cc1 | inactive |
| COc1ccc(C(=O)/C=C/c2ccc(OC3CSC3)cc2)cc1 | inactive |
| COc1ccc(CNC(=O)COC(=O)c2c(C)nn(-c3ccccc3)c2C)cc1OC | inactive |
| O=C(c1cc(COc2ccc(F)c(F)c2)on1)N1CCOCC1 | inactive |
| Cc1cccc(Nc2nnc(SCC(=O)c3c(N)n(C4CC4)c(=O)[nH]c3=O)s2)c1C | inactive |
| COc1ccc(CNC(=O)c2ccc3oc(C(C)C)nc3c2)cc1 | 2820 nM (active) |
| CCCC(=O)Nc1ccc2c(c1)nc(CCNC(=O)c1ccco1)n2C | inactive |
| O=C(OCc1cc(=O)n2ccsc2n1)C1(c2ccc(Cl)cc2)CC1 | inactive |
| Cc1ccc(Cn2c(C)c3cnn(CC(=O)NCc4ccccn4)c(=O)c3c2C)cc1 | inactive |
| COC(=O)c1cn(CC(=O)NCc2cccs2)c2ccccc12 | 3550 nM (active) |
| Cc1ccccc1-c1cc(C(=O)NCc2cccs2)n(CC2CC(c3cccnc3)=NO2)n1 (centres undefined) | inactive |
| O=C(N/N=C/c1ccc2c(c1)OCO2)C(=O)N1CCCC1 | 2820 nM (active) |
| CCOC(=O)c1nc(-c2ccc3c(c2)OCO3)[nH]c1C | inactive |
| CCc1ccc(NC2Nc3cc(C)nn3S2)cc1 (centres undefined) | 3550 nM (active) |
| COc1ccccc1C1=CC(=O)C[C@H](c2ccc(F)cc2)C1 | inactive |

| Compound | Potency |
| --- | --- |
| C=CCc1c(C)nc2cc(-c3ccccc3)[nH]n2c1=O | 1410 nM (active) |
| Cc1ccc(S(=O)(=O)N(C)CC(=O)NCC(c2ccc(F)cc2)N2CCOCC2)cc1 (centres undefined) | inactive |
| COc1ccc(C(=O)OC(C)C(=O)NC2CCCC2)cc1S(=O)(=O)N1CCOCC1 (centres undefined) | inactive |
| O=C(Nc1ccc(F)cc1)c1cc2c(s1)CCCC2 | 1260 nM (active) |
| COC(=O)c1cccc(NC(=O)c2cccc(N3C(=O)CCC3=O)c2)c1 | inactive |
| Cc1ccc(-n2c(C)cc(C(=O)CSc3nnc4ccccn34)c2C)cc1 | 398 nM (active) |
| COc1cc(F)c(C2=CC(=O)CC(C)(C)C2)cc1F | inactive |
| O=C(N/N=C/c1ccccn1)c1cccnc1 | inactive |
| CN(C(=O)COc1ncnc2c1cnn2-c1ccccc1)C1CCCCC1 | inactive |
| CC1CCCCC1NC(=O)NC(=O)COC(=O)C1=NN(c2ccccc2)C(=O)CC1 (centres undefined) | inactive |
| CSCCNC(=O)c1ccc2nc(Cc3ccccc3F)oc2c1 | 2820 nM (active) |
| COc1cc(OC)c(N2CC(C(=O)Nc3cc(Cl)ccc3N3CCOCC3)CC2=O)cc1Cl (centres undefined) | inactive |
| O=C(Nc1cccnc1)c1cc(Cl)ccc1Cl | inactive |
| CCCCN(C(=O)C(CCSC)N1C(=O)c2ccccc2C1=O)c1c(N)n(CCC)c(=O)[nH]c1=O (centres undefined) | inactive |
| O=C(CSc1n[nH]c(-c2cccs2)n1)N1CCCCC1 | inactive |
| Cc1cc(C)cc(-c2nnc(SCC(=O)NC3CC3)o2)c1 | inactive |
| O=C(CCNC(=O)c1ccccc1Cl)NCc1ccco1 | inactive |
| CCCC(NCC(=O)Nc1ccccc1C(=O)NC1CC1)c1ccccc1 (centres undefined) | inactive |
| COc1ccccc1-c1cc(C(=O)NCCCn2ccnc2)no1 | inactive |
| COc1ccc(OC)c(-c2csc(-c3cccs3)n2)c1 | inactive |
| COc1ccc(CCNC(=O)CCc2ccccc2O)cc1OC | inactive |
| COc1ccc(Cc2nc3ccc(C(=O)NCC4CCOCC4)cc3o2)cc1OC | inactive |

| Compound | Potency |
| --- | --- |
| Cc1c(NC(=O)CSCc2ccccc2)cccc1C(=O)O | inactive |
| COC(=O)CNS(=O)(=O)c1ccc(OC)cc1 | inactive |
| NC(=O)C1CCN(C(=O)c2ccc(F)c(S(=O)(=O)N3CCOCC3)c2)CC1 | inactive |
| CCOC(=O)CC1(NC(=O)c2cc(COc3cncc(Cl)c3)on2)CCCCC1 | inactive |
| COCc1c(C(=O)OCC(=O)Nc2ccc(OC(F)F)cc2)oc2ccccc12 | inactive |
| C=CCN1CCN(C(=O)CCCc2ccccc2)CC1 | 100 nM (active) |
| O=C(COC(=O)c1ccncc1)c1ccccc1 | inactive |
| Nc1ncc(-c2cc3ccccc3oc2=O)s1 | 1120 nM (active) |
| CNS(=O)(=O)c1ccc(NC(=O)Nc2ccc3c(c2)OCO3)cc1 | 3550 nM (active) |
| O=C(Nc1cccc(NC(=O)c2ccccc2[N+](=O)[O-])c1)c1ccccc1Cl | inactive |
| Cc1ccc(C(CC(=O)O)NC(=O)c2ccc(S(=O)(=O)N3CCCC3)cc2)cc1 (centres undefined) | inactive |
| O=C(NCC(=O)N1CCN(c2ccccc2F)CC1)c1cccs1 | inactive |
| COc1cc([C@H](Cc2ccccc2)NC(C)=O)oc(=O)c1 | inactive |
| CC1CCN(S(=O)(=O)c2ccc3c(c2)n(C)c(=O)n3C)CC1 | inactive |
| Cc1nc(-c2ccc(F)cc2)c(CC(=O)N(C)CC(=O)Nc2c(C)cccc2C)s1 | inactive |
| O=C(Nc1cccnc1Cl)c1cc(-c2ccccc2O)on1 | inactive |
| Cc1ncc(CO)c(/C=N/NC(=O)c2cccc(S(=O)(=O)N3CCCC3)c2)c1O | inactive |
| Cc1c(O)c(C)c2c(c1O)C(=O)C[C@@H](c1ccccc1)O2 | inactive |
| COc1cc(/C=N/NC(=O)c2ccc(N3CCCC3=O)cc2)ccc1O | 3980 nM (active) |
| COc1cccc(-n2c(SCC(=O)NC3CCS(=O)(=O)C3)nc3ccccc3c2=O)c1 (centres undefined) | inactive |
| O=C(CN1CCCCCC1)Nc1ccc(Br)cc1[N+](=O)[O-] | inactive |
